PI5P4K alpha inh: blocks human PI5P4K alpha kinase activity; max response, %; hit rate 1.2% among 330,000; PI5P4Kalpha enzyme, ADP-Glo luminescence, 60 min; hits give low values; P48426; active means max response of -50% or lower; inconclusive means between -30% and -50%; inactive means -30% or higher; further: value at the top dose of about 77 µM; on the % scale 0 is the no-effect control and ±100 the full control effect
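Compounds were pin-transferred onto PI5P4Kalpha and substrate in HEPES pH 7.4 buffer with EGTA, CHAPS and 5% DMSO. ATP (5 microM final) started the reaction, which ran 60 minutes at room temperature before ADP-Glo detection.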
BAZ2B inh: BAZ2B (human) inhibition. hit rate 4.4% among 360,000. Potency, µM (titrated, usually from 114 µM), for the others: top-dose activity change, negative = inhibition, hits mostly inhibitors. Q9UIF8. AID 504333. AlphaScreen BAZ2B-H3K14Ac peptide displacement; further: potency means the concentration at half of the fitted maximal effect; on the % scale 0 is the no-effect control and ±100 the full control effect; nearly all actives have a fitted effect of over 60% in size
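BAZ2B (50 nM) with biotin-H3(5-23)K14Ac peptide (50 nM) in PBS pH 7.4, 0.01% Tween-20, preformed 30 min, then compound 30 min at room temperature; top concentration 110uM. AlphaScreen streptavidin donor/nickel chelate acceptor beads (10 ug/mL final), 20 min dark, signal read.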
HP1b binding inh: HP1-beta chromodomain-methylated histone interaction inhibition; hit rate 0.56% among 390,000; AlphaScreen HP1-beta / biotin-H3K9me3 peptide binding; Potency, µM (series often up to 114 µM), for the others: at the highest dose activity change, negative = inhibition, actives largely listed as inhibitors; P83916; further: potency means the concentration at half of the fitted maximal effect; nearly all actives have a fitted effect of over 70% in size
Target sequence (P83916 whole entry, looked up): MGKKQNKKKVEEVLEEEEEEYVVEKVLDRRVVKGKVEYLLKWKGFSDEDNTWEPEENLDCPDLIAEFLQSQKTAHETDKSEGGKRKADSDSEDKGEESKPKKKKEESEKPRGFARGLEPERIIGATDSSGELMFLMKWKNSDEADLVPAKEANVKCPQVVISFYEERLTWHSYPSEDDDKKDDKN
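Compound inhibition of the preformed complex between 50 nM HP1-beta and 50 nM biotinylated H3K9me3 peptide was read by AlphaScreen. Buffer was PBS pH 7.4 with 0.01% Tween-20. Incubations ran 30 min at room temperature, with 10 ug/mL donor/acceptor beads.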
L3MBTL1 inh: blocks human L3MBTL1; Potency, µM (doses to about 57.1 µM), inactives show at the top dose activity, negative = inhibition, most hits filed as inhibitors; AlphaScreen L3MBTL1–H3K9me1 peptide binding; Q9Y468; hit rate 0.66% among 230,000; AID 485360; further: potency means the concentration at half of the fitted maximal effect; on the % scale 0 is the no-effect control and ±100 the full control effect; nearly all actives have a fitted effect of over 60% in size
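Displacement of a biotinylated histone H3(1-15) peptide monomethylated at Lys9 (75 nM) from L3MBTL1 (50 nM) was measured by AlphaScreen after a 30 min room-temperature compound incubation; cefsulodin titration served as intraplate control.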
JMJD2E inh-1: inhibitors of human JMJD2E histone demethylase; Potency, µM (doses to about 57.1 µM), for inactives: at the highest dose activity change, negative = inhibition, most hits filed as inhibitors; JMJD2E catalytic domain, FDH-coupled NADH fluorescence; B2RXH2; hit rate 1.6% among 230,000; active means well fitted inhibition curve with a large enough effect, not every such curve was filed as active; inconclusive means small, poorly fitted or top-dose-only effect, or another doubt; inactive means no such curve, though single readings can be large or run the other way;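 further: potency means the concentration at half of the fitted maximal effect; 0% = wells with enzyme and -100% = buffer wells without enzyme; nearly all actives have a fitted effect of over 50% in size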
JMJD2A Tudor: blocks the human JMJD2A Tudor domain; AlphaScreen JMJD2A-Tudor / H3K4me3 peptide binding; Potency, µM (doses to about 114 µM), inactives show at the highest dose activity change, negative = inhibition, hits mostly inhibitors; hit rate 4.4% among 390,000; AID 504339; further: potency means the concentration at half of the fitted maximal effect; on the % scale 0 is the no-effect control and ±100 the full control effect; nearly all actives have a fitted effect of over 50% in size
JMJD2E inh-2: inhibitors of human JMJD2E demethylase, 8HQ series round 1; JMJD2E demethylase, FDH-coupled NADH fluorescence; shares compounds with BAZ2B inh; hit rate 89% among 130; Potency, µM (top dose mostly 57 µM), inactives show top-dose activity, negative = inhibition, most hits filed as inhibitors
JMJD2E inh-3: JMJD2E (human) demethylase inhibition, confirmation; shares compounds with JMJD2A Tudor; Recombinant JMJD2E, FDH-coupled NADH fluorescence (FDH is formaldehyde dehydrogenase); Potency, µM (series often up to 56.8 µM), inactives show at the highest dose activity change, negative = inhibition, most hits filed as inhibitors; hit rate 93% among 140
FDH counter: counter-screen for JMJD2E inhibitors: Pseudomonas putida formaldehyde dehydrogenase | shares compounds with JMJD2A Tudor | hit rate 10% among 140 | AID 2680 | Potency, µM (highest dose often 56.7 µM), without a hit: at the highest dose activity, negative = inhibition, usual class: inhibitors | FDH enzyme assay, NADH fluorescence kinetic
Target sequence (P46154 whole entry, looked up): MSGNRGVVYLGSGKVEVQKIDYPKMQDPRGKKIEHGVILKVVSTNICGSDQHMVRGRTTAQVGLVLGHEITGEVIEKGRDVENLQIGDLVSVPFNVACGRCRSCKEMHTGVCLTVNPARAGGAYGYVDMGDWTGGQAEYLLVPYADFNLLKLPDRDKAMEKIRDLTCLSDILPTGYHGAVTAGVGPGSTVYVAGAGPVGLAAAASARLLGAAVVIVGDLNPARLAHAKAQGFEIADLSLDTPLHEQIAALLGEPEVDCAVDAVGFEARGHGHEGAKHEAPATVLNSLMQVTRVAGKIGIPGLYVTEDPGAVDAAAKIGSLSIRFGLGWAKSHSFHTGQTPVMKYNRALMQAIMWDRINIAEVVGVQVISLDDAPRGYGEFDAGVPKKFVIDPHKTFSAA
JMJD2E MALDI inh: inhibitors of human JMJD2E demethylase; shares compounds with JMJD2A Tudor; recombinant JMJD2E demethylation, MALDI-TOF-MS; Potency, µM, most hits filed as inhibitors; hit rate 90% among 45;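 active means compounds whose IC50 for blocking JMJD2E demethylation is below 100 µM; inconclusive means dose dependent effect but IC50 above 100 µM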
An asterisk follows results filed as active; u = inconclusive; x = no result given; [ ] = dose if it differs, or a comment. Hits are enriched below; roughly 5.7% of the tested compounds scored in any of these assays. Unless noted, the call rests on the fitted dose curve; in most records, active means well fitted inhibition curve with a large enough effect; inconclusive means small, poorly fitted or top-dose-only effect; inactive means no such curve, though single readings can be large or run the other way.

SMILES	PI5P4K alpha inh	BAZ2B inh	HP1b binding inh	L3MBTL1 inh	JMJD2E inh-1	JMJD2A Tudor	JMJD2E inh-2	JMJD2E inh-3	FDH counter	others
COc1ccc(N2CCN(C(=O)c3cccc(F)c3)CC2)c([N+](=O)[O-])c1	4.4	u	1.0%	-18.3%	-2.7%	u	x	x	x
O=C(C1CC(=O)N(c2ccc(F)cc2)C1)N1CCCCCC1 (centres undefined)	-5.6	-27.4%	-1.9%	x	x	-17.6%	x	x	x
CN1CCN(c2cc(-c3cc(O)c4ncccc4c3)ccn2)CC1	x	7.94µM*	18.6%	28.2µM*	x	25.1µM*	15.8µM*	15.8µM*	-9.1%
NC(=O)c1ccc(O)c2ncccc12	x	x	x	x	x	12.6µM*	4.57µM*	4.57µM*	-9.1%	JMJD2E MALDI inh=89.6*
COC(=O)c1ccccc1NC(=O)CSc1nc2nc(C)cc(C)n2n1	x	-2.0%	14.5%	x	x	-10.4%	x	x	x
Oc1cc(-c2cccnc2)cc2cccnc12	x	3.16µM*	61.3%	7.94µM*	x	25.1µM*	5.62µM*	5.62µM*	-27.3%
Cc1nn(C)c(C)c1C1C(C#N)=C(N)OC2=C1C(=O)CCC2 (centres undefined)	2.8	10.1%	27.1%	9.0%	7.5%	-3.3%	x	x	x
Oc1ccc(CNc2cccnc2)c2cccnc12	x	x	x	x	x	22.4µM*	6.46µM*	12.9µM*	-18.2%	JMJD2E MALDI inh=26.3*
Oc1ccc(Oc2ccccc2F)c2cccnc12	x	x	x	x	x	50.1µM*	8.91µM*	12.9µM*	-9.1%	JMJD2E MALDI inh=16.8*
CC(C)c1ccc(S(=O)(=O)c2nnn3c2nc(N2CCCCC2)c2sccc23)cc1	x	-17.0%	44.1%	x	x	-7.7%	x	x	x
COC(=O)c1ccc(OC(C)=O)c2ncccc12	x	x	x	x	x	x	12.9µM*	14.5µM*	-18.2%
O=C(Nc1ccccc1F)c1ccc(O)c2ncccc12	x	20µM*	x	28.2µM*	x	x	28.9µM*	35.5µM*	x	JMJD2E MALDI inh=40.7*
CCN=c1scc(-c2ccc(F)cc2)n1/N=C/c1ccccn1	-3.3	x	u	-25.8%	-13.6%	u	x	x	x
O=[N+]([O-])c1ccccc1NCc1ccc(O)c2ncccc12	x	x	x	x	x	u	4.47µM*	10.2µM*	-27.3%	JMJD2E MALDI inh=12.2*
Oc1ccc(CNc2cccc(C(F)(F)F)c2)c2cccnc12	x	22.4µM*	x	12.6µM*	x	x	7.94µM*	7.94µM*	-36.4%
Cn1nc(CC(=O)Nc2ccc3c(c2)OCCO3)c2ccccc2c1=O	0.8	-0.4%	30.5%	-6.9%	-4.1%	-3.1%	x	x	x
CCOc1cc(C2C(C(=O)OC)=C(C)NC3=C2C(=O)c2ccccc23)cc(Cl)c1O (centres undefined)	x	u	-12.5%	x	x	-23.5%	x	x	x
CCOc1ccccc1N1CCN(c2nc3ccccc3nc2C(C#N)C(=O)OC)CC1 (centres undefined)	-2.6	-38.1%	7.4%	-3.3%	-5.5%	-14.3%	x	x	x
CCOc1cc(N2CCOCC2)c(OCC)cc1NC(=O)c1ccccc1	-9.5	u	-2.6%	u	-5.2%	-19.6%	x	x	x
O=C(O)c1ccnc2c(O)cccc12	x	1.78µM*	x	12.6µM*	x	x	1.45µM*	1.45µM*	x	JMJD2E MALDI inh=8.19*
CN(c1cccc(NC(=O)Nc2cccc(Cl)c2)c1)S(C)(=O)=O	-0.3	0.6%	22.2%	10.5%	-1.3%	-14.0%	x	x	x
Cc1cccc(C(=O)N2CCc3cc(CNC(=O)CCc4ccccc4)ccc32)c1	x	-10.3%	13.9%	x	x	-19.7%	x	x	x
CN1CCN(C(=O)c2cccc(-c3cc(O)c4ncccc4c3)c2)CC1	x	12.6µM*	50.8%	31.6µM*	x	50.1µM*	15.8µM*	15.8µM*	-18.2%
Oc1c(CNc2ccccc2)cc(COCc2ccccc2)c2cccnc12	x	50.1µM*	21.4%	u	x	-17.1%	11.5µM*	7.94µM*	-9.1%
O=C1COc2ccc(-c3cc(-c4ccc(Cl)cc4)c4c(n3)-c3ccccc3OC4)cc2N1	x	-17.8%	38.2%	x	x	-4.9%	x	x	x
